Test systems include NCI-H23 lung; NCI-H226 lung; NCI-H322M lung; HOP-62 NSCLC; NCI-H460 lung; A549/ATCC NSCLC; 786-0 renal; COLO 205 colon.
What all share (assay): NCI-60 one-dose screen, 48 h (100 = growth as untreated, 0 = no growth, -100 = all killed)
What all share (details): 10 µM unless noted

From PubChem BioAssay (NCI) come the findings set out here.

About 83,000 compounds went through this panel and 20% of them were active in at least one assay; those are over-represented in the sample as a whole.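 96-well plates, one dose, 48 hours. Percent growth reported; active if below 10.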 A number with no mark means an inactive call. Activity calls are given as the source filed them.

For `Clc1ccc(I)c2ccccc12`, the growth with NCI-H23 lung was 106%; in the experiment with NCI-H226 lung, 103%; with NCI-H322M lung, 95.3%; in the experiment on HOP-62 NSCLC, 103%; with NCI-H460 lung it was 112%; in the experiment with A549/ATCC NSCLC it was 108%. Further, the growth in the experiment on 786-0 renal was 93.4%; with COLO 205 colon, 110%.
Turning to `CCCC[N+](C)(N)CCCC`, the growth with NCI-H23 lung is 112%; in the experiment with NCI-H226 lung, 105%; in the experiment on NCI-H322M lung it was 103%; in the experiment with HOP-62 NSCLC, 97.6%; in the experiment on NCI-H460 lung, 102%; in the experiment on A549/ATCC NSCLC, 103%. Moreover, the growth in the experiment with 786-0 renal was 97.1%; with COLO 205 colon, 122%.
For `COc1cccc(-c2cc(-c3cc4ccccc4oc3=O)nc(N)n2)c1`, the growth in the experiment on NCI-H23 lung was 101%; in the experiment with NCI-H226 lung, 91.2%; in the experiment on NCI-H322M lung, 123%; with HOP-62 NSCLC, 97.7%; in the experiment on NCI-H460 lung it was 102%; in the experiment on A549/ATCC NSCLC, 95%. Besides, the growth was 101% in the experiment on 786-0 renal and 108% in the experiment on COLO 205 colon.
`Oc1ccc(Br)cc1/C=N/NC(=S)NC12CC3CC(CC(C3)C1)C2`: the growth in the experiment with NCI-H23 lung is 1.36% (active); in the experiment on NCI-H226 lung, 31.5%; in the experiment with NCI-H322M lung, 36.5%; with HOP-62 NSCLC, 16.1%; in the experiment with NCI-H460 lung it was 2.18% (active); in the experiment with A549/ATCC NSCLC, 8.34% (active). Further, the values for the growth with 786-0 renal and in the experiment with COLO 205 colon were 54.8% and 68%, respectively.
In the case of `COC(=O)/C=C1/CCCCC1(C)C(=O)OC` (configuration not stated), the growth in the experiment on NCI-H23 lung is 109%; in the experiment on NCI-H226 lung, 102%; in the experiment with NCI-H322M lung, 105%; in the experiment with HOP-62 NSCLC, 105%; with NCI-H460 lung it was 107%; with A549/ATCC NSCLC, 101%. Besides, the growth was 96.4% with 786-0 renal and 120% in the experiment on COLO 205 colon.
Turning to `CCn1cnc(C[C@H](NC(=O)[C@@H](NC(=O)Nc2cc(C(F)(F)F)cc(C(F)(F)F)c2)C(C)(C)C)C(=O)OC)c1`, the growth in the experiment with NCI-H23 lung is -84.2% [100 µM] (active); in the experiment with NCI-H226 lung, -49.5% [100 µM] (active); with NCI-H322M lung, -96.3% [100 µM] (active); in the experiment with HOP-62 NSCLC, -95.5% [100 µM] (active); in the experiment on NCI-H460 lung, -57.2% [100 µM] (active); in the experiment on A549/ATCC NSCLC, -80.1% [100 µM] (active). Further, the growth was -83.9% [100 µM] (active) in the experiment on 786-0 renal and -80% [100 µM] (active) in the experiment with COLO 205 colon.
As to `O=C1CCNC1`, the growth in the experiment with NCI-H23 lung was 111%; with NCI-H226 lung, 103%; with NCI-H322M lung, 96.5%; in the experiment on HOP-62 NSCLC, 108%; with NCI-H460 lung, 109%; in the experiment with A549/ATCC NSCLC, 101%. In addition, the growth is 96.1% with 786-0 renal and 112% with COLO 205 colon.
Consider `CN(C)CCOC(=O)C(C)(C)C`, for which the growth was 114% with NCI-H23 lung; 98% in the experiment on NCI-H226 lung; 107% in the experiment with NCI-H322M lung; 112% in the experiment on HOP-62 NSCLC; 103% in the experiment with NCI-H460 lung; 101% in the experiment on A549/ATCC NSCLC. In addition, the growth with 786-0 renal was 110%; with COLO 205 colon, 116%.
On to `CC(C)CCCCCOC(=O)c1ccccc1SSc1ccccc1C(=O)OCCCCCC(C)C`, for which the growth is 108% in the experiment on NCI-H23 lung; 97.3% in the experiment with NCI-H226 lung; 132% with NCI-H322M lung; 99.8% in the experiment on HOP-62 NSCLC; 108% in the experiment with NCI-H460 lung; 99.2% in the experiment on A549/ATCC NSCLC. Moreover, the growth is 104% with 786-0 renal and 109% in the experiment on COLO 205 colon.
As to `C/C=C/C/C=C/[C@H](C)C[C@H](O)[C@@H]1C[C@@H]2O[C@H]2/C=C/[C@H](O)[C@@H](O)/C=C/C[C@H](C)CC(=O)O1`, the growth in the experiment with NCI-H23 lung was 83%; in the experiment with NCI-H226 lung, 87%; in the experiment with NCI-H322M lung, 88.9%; in the experiment on HOP-62 NSCLC it was 89.6%; in the experiment on NCI-H460 lung, 62.8%; with A549/ATCC NSCLC, 71.8%. Also, the growth with 786-0 renal is 83.3%; in the experiment on COLO 205 colon, 109%.
In the case of `CC(=O)/C(=C\c1c(-c2ccccc2)[nH]c2ccccc12)S(=O)(=O)c1ccccc1`, the growth with NCI-H23 lung is -19.8% (active); in the experiment on NCI-H226 lung, 23.2%; in the experiment on NCI-H322M lung, 43.1%; in the experiment on HOP-62 NSCLC, 6.39% (active); in the experiment on NCI-H460 lung, 2.86% (active); in the experiment with A549/ATCC NSCLC, 19.6%. In addition, the growth in the experiment on 786-0 renal was 9.85% (active); in the experiment with COLO 205 colon it was 12%.
Regarding `CC(O)CN(CCO)CCN(CCO)CC(C)O` (configuration not stated), the growth with NCI-H23 lung was 111%; with NCI-H226 lung, 99.3%; in the experiment on NCI-H322M lung, 103%; in the experiment on HOP-62 NSCLC, 110%; in the experiment with NCI-H460 lung, 109%; in the experiment on A549/ATCC NSCLC, 102%. The growth in the experiment with 786-0 renal was 94.6%; in the experiment on COLO 205 colon, 115%.
Consider `CC1(C)N=C(N)N=C(N)N1c1cccc(CCCCOc2ccccc2)c1`, for which the growth in the experiment with NCI-H23 lung was 24%; with NCI-H226 lung, 43.4%; in the experiment with NCI-H322M lung it was 35.6%; in the experiment with HOP-62 NSCLC, 11.4%; in the experiment with NCI-H460 lung it was 4.82% (active); with A549/ATCC NSCLC, 11.2%. Moreover, the growth is 21.8% with 786-0 renal and 29.3% with COLO 205 colon.
As for `CCCCCCCCCCCC(=O)OC(C)C(=O)Nc1ccccc1` (configuration not stated), the growth was 98.9% in the experiment with NCI-H23 lung; 103% in the experiment on NCI-H226 lung; 95.3% in the experiment on NCI-H322M lung; 97.4% in the experiment with HOP-62 NSCLC; 104% in the experiment on NCI-H460 lung; 104% in the experiment with A549/ATCC NSCLC. The growth is 94.7% with 786-0 renal and 102% in the experiment on COLO 205 colon.
